Results on 27 compounds are retold here after PubChem BioAssay AID602144 (Vanderbilt Specialized Chemistry Center, 2011).

What is called remaining activity is the signal under treatment as a percentage of the control signal.

The structures appear in SMILES notation. Activity calls are given as the source filed them. Cut-off read from the data, not from the text of the source: active = remaining activity below about 50%; inactive = the rest.

The target of this test is Phospholipase D1 (Homo sapiens) (UniProt Q13393). Nature of the test: PLD1 inhibitors in cells, Calu-1 cells, single concentration (AID 602144).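 Note: tested at 200 nM.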 The settings on record: cellular PLD1 activity, active compounds read low.
Phospholipase D1 (Homo sapiens), sequence (Q13393 whole entry, looked up): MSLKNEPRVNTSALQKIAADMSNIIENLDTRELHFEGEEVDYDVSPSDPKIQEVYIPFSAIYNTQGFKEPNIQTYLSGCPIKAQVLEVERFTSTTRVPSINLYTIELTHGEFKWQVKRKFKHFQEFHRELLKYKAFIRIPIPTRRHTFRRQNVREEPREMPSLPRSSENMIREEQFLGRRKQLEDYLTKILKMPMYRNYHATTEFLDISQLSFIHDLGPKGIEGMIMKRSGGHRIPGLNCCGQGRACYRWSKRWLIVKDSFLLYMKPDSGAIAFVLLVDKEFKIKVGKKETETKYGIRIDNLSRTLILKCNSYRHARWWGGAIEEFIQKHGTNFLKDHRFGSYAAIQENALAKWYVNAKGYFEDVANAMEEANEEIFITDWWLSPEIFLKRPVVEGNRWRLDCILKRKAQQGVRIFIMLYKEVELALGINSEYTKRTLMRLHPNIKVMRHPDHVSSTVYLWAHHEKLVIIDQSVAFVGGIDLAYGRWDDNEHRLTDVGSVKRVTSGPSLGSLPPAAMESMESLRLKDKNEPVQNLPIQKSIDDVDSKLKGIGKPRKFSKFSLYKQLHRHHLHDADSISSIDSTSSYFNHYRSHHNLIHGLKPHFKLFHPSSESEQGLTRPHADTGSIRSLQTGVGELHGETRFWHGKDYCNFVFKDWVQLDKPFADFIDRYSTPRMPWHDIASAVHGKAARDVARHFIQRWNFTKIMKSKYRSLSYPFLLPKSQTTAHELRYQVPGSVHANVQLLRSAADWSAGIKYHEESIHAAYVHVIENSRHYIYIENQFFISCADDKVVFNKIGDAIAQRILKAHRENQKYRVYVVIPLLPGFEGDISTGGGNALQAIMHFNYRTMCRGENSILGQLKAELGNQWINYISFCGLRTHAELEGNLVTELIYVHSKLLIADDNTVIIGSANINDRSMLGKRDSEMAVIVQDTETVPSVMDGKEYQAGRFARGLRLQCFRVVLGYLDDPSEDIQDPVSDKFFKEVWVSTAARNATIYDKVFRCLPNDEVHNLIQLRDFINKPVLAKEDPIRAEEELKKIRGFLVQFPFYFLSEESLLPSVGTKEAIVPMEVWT
Phospholipase D1 (Homo sapiens), sequence (Q13393 whole entry, looked up): as above
For the compound `O=C(NCCN1CCC2(CCc3ccccc32)CC1)c1ccc2ccccc2c1`, the remaining activity is 124% (inactive). Turning to `CCOC(=O)CNC(=O)NCCN1CCC(n2c(=O)[nH]c3ccccc32)CC1`, the remaining activity was 136% (inactive). In the case of `COc1cccc(N2CCN(CCNC(=O)c3ccc(Cl)cc3)CC2)c1`, the remaining activity is 96.1% (inactive). For `C[C@@H](CN1CCC(n2c(=O)[nH]c3cc(-c4cccnc4)ccc32)CC1)NC(=O)[C@H]1C[C@@H]1c1ccccc1` the value was 53.2% (inactive); for `O=C(NCCN1CCC(c2nc3ccccc3[nH]2)CC1)c1ccc2ccccc2c1`, 101% (inactive); for `C[C@@H](CN1CCC(n2c(=O)[nH]c3ccccc32)CC1)NC(=O)c1ccc(F)c(F)c1`, 21.3% (active). As to `C[C@@H](CN1CCC2(CC1)CN(S(C)(=O)=O)c1ccccc12)NC(=O)c1cnc2ccccc2c1`, the remaining activity is 118% (inactive). For `CCS(=O)(=O)NCCN1CCC(n2c(=O)[nH]c3ccccc32)CC1` the value was 121% (inactive); for `O=C(NCCN1CCC2(CC1)CNCc1ccccc12)c1ccc2ccccc2c1`, 122% (inactive); for `C[C@@H](CN1CCC(c2nc3ccccc3[nH]2)CC1)NC(=O)C1CC1c1ccccc1` (some centres not stated), 87.4% (inactive).

Consider `O=C(NCCN1CCC(n2c(=O)[nH]c3ccccc32)CC1)NCc1cccc(F)c1`, for which the remaining activity is 45.6% (active). Regarding `CS(=O)(=O)NCCN1CCC(n2c(=O)[nH]c3ccccc32)CC1`, the remaining activity is 88% (inactive). For `C[C@@H](CN1CCC(n2c(=O)[nH]c3cc(F)ccc32)CC1)NC(=O)c1ccc(F)c(F)c1` the value was 19.7% (active); for `O=C(NCCN1CCC(n2c(=O)[nH]c3ccccc32)CC1)Nc1cccc(F)c1`, 20.1% (active); for `O=c1[nH]c2ccccc2n1C1CCN(CCNS(=O)(=O)c2ccccc2[N+](=O)[O-])CC1`, 132% (inactive). As for `C[C@@H](CN1CCC2(C=Cc3ccccc32)CC1)NC(=O)c1ccc2ccccc2c1`, the remaining activity is 102% (inactive). Regarding `O=C(c1ccc2ccccc2c1)N1CCC2(CC1)C(=O)NCN2c1ccccc1`, the remaining activity is 113% (inactive).

Regarding `Cc1ccc(C(=O)N[C@@H](C)CN2CCC(n3c(=O)[nH]c4cc(Cl)ccc43)CC2)cc1`, the remaining activity was 12.1% (active). On to `Cn1c(=O)n(C2CCN(CCNC(=O)c3ccc(F)cc3)CC2)c2ccccc21`, for which the remaining activity is 84.4% (inactive). As for `O=C(NCCN1CCC(n2c(=O)[nH]c3ccccc32)CC1)c1cccc(F)n1`, the remaining activity is 34% (active). For `O=c1[nH]c2ccccc2n1C1CCN(CCNS(=O)(=O)c2ccc(F)cc2)CC1` the value was 129% (inactive).

For `Cc1cc(C)c(S(=O)(=O)NCCN2CCC(n3c(=O)[nH]c4ccccc43)CC2)c(C)c1`, the remaining activity is 133% (inactive). Turning to `O=C(NCCN1CCC(c2nc3ccccc3[nH]2)CC1)C1CC1c1ccccc1` (configuration not stated), the remaining activity was 56.9% (inactive). As for `O=C(N[C@@H](Cc1ccccc1)CN1CCC(n2c(=O)[nH]c3ccccc32)CC1)c1ccc2ccccc2c1`, the remaining activity was 113% (inactive). As to `O=C(NCCN1CCC(C(=O)NCCc2ccccn2)CC1)c1ccc2ccccc2c1`, the remaining activity is 101% (inactive). Regarding `O=C(NCCN1CCN(c2ncccn2)CC1)c1ccc2ccccc2c1`, the remaining activity is 118% (inactive). For `NC1(CN2CCC(c3nc4ccccc4[nH]3)CC2)CCCC1` (tested in a mixture with another compound) the value was 81.2% (inactive).
